The results in this text go back to PubChem BioAssay (EPA / NIEHS).

Molecules are shown by their SMILES. Inconclusive results are not listed. The source made the active and inactive calls. Rule for the calls, unless noted: active = hit-call score of the fitted dose curve at least 0.9, where 1 is the maximum; inactive = score below 0.9.

The subject of test [1] is SRY-box transcription factor 2 (SOX2) Protein Expression, Deisenroth Lab, SOX2 (gene 6657). Put plainly: CCTE_Deisenroth_DEVTOX-GLR_Endo_SOX2: CCTE's DevTox GLR-Endo Assay Evaluation of SRY-box transcription factor 2 (SOX2) Protein Expression, Deisenroth Lab (AID 2284412; active = hit-call score of the fitted dose curve at least 0.9, where 1 is the maximum). The method in brief:
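Endpoint is percent SOX2-positive cells (SOX2+ count/total cells) minus 0.2% DMSO control, from high-content imaging of fixed, nuclear-stained RUES2-GLR cells. Dosing twice at 24 h intervals over 48 h differentiation, 1 nM–200 uM in 10 points.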

Test [2] concerns SRY-box transcription factor 17 (SOX17) Protein Expression, Deisenroth Lab, SOX17 (gene 64321). The experiment in a line: CCTE_Deisenroth_DEVTOX-GLR_Endo_SOX17: CCTE's DevTox GLR-Endo Assay Evaluation of SRY-box transcription factor 17 (SOX17) Protein Expression, Deisenroth Lab (AID 2284413). The method in brief:
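RUES2-GLR human pluripotent cells were seeded 24 h, then differentiated toward endoderm for 48 h with two chemical exposures 24 h apart (10-point series, 1 nM - 200 uM). Nuclei-stained fixed cells were imaged; endpoint is percent change in SOX17+ cells versus 0.2% DMSO.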

The test system of test [3] is Brachyury (BRA) Protein Expression, TBXT (gene 6862). The experiment in a line: CCTE_Deisenroth_DEVTOX-GLR_Endo_BRA: CCTE's DevTox GLR-Endo Assay Evaluation of Brachyury (BRA) Protein Expression, Deisenroth Lab (AID 2284417). The method in brief:
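RUES2-GLR pluripotent cells differentiated 48 h with two chemical exposures 24 h apart, 10-point range 1 nM - 200 uM. Percentage of BRA+ cells per total count by high-content imaging, minus 0.2% DMSO control.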

Test [4] in a line: CCTE_Deisenroth_DEVTOX-GLR_Endo_CellCount: Viability Assessment in CCTE's DevTox GLR-Endo Assay, Deisenroth Lab (AID 2284420). The method in brief: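 Viability in differentiating RUES2-GLR cultures is scored by fluorescent nuclear counts after 48 h and two 24-hourly chemical treatments, as percent change from the 0.2% DMSO control.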
Test [5] relates to SRY-box transcription factor 17 (SOX17) Protein Expression, Deisenroth Lab, SOX17 (gene 64321). Put plainly: CCTE_Deisenroth_DEVTOX-GLR_Pluri_SOX17: CCTE's DevTox GLR-Pluri Assay Evaluation of SRY-box transcription factor 17 (SOX17) Protein Expression, Deisenroth Lab (AID 2284427; active = hit-call score of the fitted dose curve at least 0.9, where 1 is the maximum). The method in brief:
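Seed cells 24 h; differentiate 48 h, dosing at 0 and 24 h (1 nM - 200 uM); fix, stain nuclei, image 5 fields per well; count SOX17+ cells over total cells and subtract 0.2% DMSO control.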

In test [6] the test system is SRY-box transcription factor 2 (SOX2) Protein Expression, Deisenroth Lab, SOX2 (gene 6657). The experiment in a line: CCTE_Deisenroth_DEVTOX-GLR_Pluri_SOX2: CCTE's DevTox GLR-Pluri Assay Evaluation of SRY-box transcription factor 2 (SOX2) Protein Expression, Deisenroth Lab (AID 2284428). The method in brief: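 SOX2 expression frequency is scored in a human pluripotent reporter line, RUES2-GLR, exposed to chemicals twice over 48 h. Imaging-based SOX2+ cell percentage is normalized as change versus 0.2% DMSO.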

For test [7], the system named is Brachyury (BRA) Protein Expression, Deisenroth Lab, TBXT (gene 6862). The experiment in a line: CCTE_Deisenroth_DEVTOX-GLR_Pluri_BRA: CCTE's DevTox GLR-Pluri Assay Evaluation of Brachyury (BRA) Protein Expression, Deisenroth Lab (AID 2284429; active = hit-call score of the fitted dose curve at least 0.9, where 1 is the maximum). The method in brief: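 Percent BRA+ cells (BRA+ count over total cells) by high-content imaging of fixed RUES2-GLR cultures, corrected by 0.2% DMSO control. Cells received two doses over 48-hour differentiation, 1 nM–200 uM, n=4 experiments.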

Test [8] in a line: CCTE_Deisenroth_DEVTOX-GLR_Pluri_CellCount: Viability Assessment in CCTE's DevTox GLR-Pluri Assay Evaluation of Total Cell Counts, Deisenroth Lab (AID 2284430). The method in brief:
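Cytotoxicity readout: fluorescent nuclei counts by high-content imaging, expressed as percent change relative to 0.2% DMSO. Human RUES2-GLR pluripotent line differentiated 48 h, dosed twice at 24-h intervals across 1 nM - 200 uM (10 points).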

Test [9] in a line: CCTE_Padilla_ZF_Score.Living: CCTE's 144 Hour Post-fertilization zebrafish Assay Score for Viability, Padilla Lab (AID 2284410).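 Note: larval death at 6 dpf judged by absent heartbeat or coagulation.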 The method in brief: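 Mortality at 6 dpf, judged as absent heartbeat or coagulation by two blinded observers, after sealed static exposure beginning at 6–8 hpf at 26C. Larvae were rinsed free of chemical at 5 dpf, and activity was fitted relative to DMSO.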

Test [10] is described as follows: CCTE_Padilla_ZF_Score.Tail: CCTE's 144 Hour Post-fertilization zebrafish Assay Score for Tail Malformation, Padilla Lab (AID 2284414). The method in brief:
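Tail malformations were scored at 6 dpf by two blinded assessors under a stereo microscope. Chorionated embryos had been exposed from 6-8 hpf in sealed wells of 10% Hanks' at 26 C, then rinsed free of chemical at 5 dpf.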

Test [11] is described as follows: CCTE_Padilla_ZF_Score.Blood_pooling: CCTE's 144 Hour Post-fertilization zebrafish Assay Score for Blood Pooling, Padilla Lab (AID 2284415). The method in brief:
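Blood pooling was scored at 6 dpf under a stereo microscope by two blinded assessors, fitted upward against DMSO. Single embryos were dosed at 6–8 hpf in 10% Hanks', kept sealed at 26C (14:10 h cycle) and rinsed at 5 dpf.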

Test [12] is described as follows: CCTE_Padilla_ZF_Score.Any: CCTE's 144 Hour Post-fertilization zebrafish Assay Score for Any Mortality or Malformation, Padilla Lab (AID 2284416). The method in brief:
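Wild-type zebrafish embryos with chorions, one per well in 10% Hanks' from 6–8 hpf, dosed in sealed plates at 26 C, 14:10 h light:dark; rinsed at 5 dpf; blinded scoring at 6 dpf for death or malformation, versus DMSO.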

Another test relates to TTR (gene 7276). Put plainly: CCTE_GLTED_hTTR_0.125uM: CCTE's human Transthyretin (hTTR) Inhibition Assay, with 0.125uM TTR, Great Lakes Toxicology and Ecology Division (GLTED) Lab (AID 2284431).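 Note: hits lower the fluorescence signal relative to DMSO baseline.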 The method in brief: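 Probe-displacement format: chemicals competing for the T4 site release ANSA from 0.125uM TTR during a 2 h incubation, measured by fluorescence at 380 excitation and 475 emission.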

In general, AC50 refers to the concentration giving half of the maximal activity seen. In the case of `NC(=O)N1c2ccccc2C=Cc2ccccc21`, the AC50 in test [1] is 16.7 µM (active); in test [2] it was 100 µM (active); in test [4], 63.4 µM (active); in test [5] it was 64.8 µM (active); in [6], 23 µM (active); in test [7], 47 µM (active). The outcome in test [3] and in test [8] was inactive.
`FC(F)(F)C(F)(F)C(F)(F)C(F)(F)C(F)(F)C(F)(F)I`: the compound was classed as inactive in [9], in test [10], in [11] and in test [12].
Regarding `OCCC(F)(F)C(F)(F)C(F)(F)C(F)(F)F`, the compound was called inactive in test [9], in test [10], in test [11] and in test [12].
Take `OC(O)(C(F)C(O)(O)C(F)(F)F)C(F)(F)F`: the result in [9] and in test [10] was inactive. In addition, the AC50 in test [11] is 36.6 µM (active); in test [12], 16.9 µM (active).
With `CCCC(CCC)C(=O)O`, the result in test [2], in test [3], in test [4], in test [5], in test [6] and in test [7] was inactive. Moreover, the outcome in [8] was inactive.
For `O=S(=O)(O)CCC(F)(F)C(F)(F)C(F)(F)C(F)(F)C(F)(F)C(F)(F)F`, the result in test [9], in test [10], in [11] and in test [12] was inactive.
Take `NNC(=O)c1ccncc1`: the call in test [1], in test [2], in test [3], in test [4], in test [5] and in [6] was inactive. For the same compound, the compound was called inactive in test [7] and in test [8].
In the case of `FC(F)C(F)(F)COCC1CO1` (stereo not drawn), the compound was classed as inactive in test [9], in test [10] and in test [11]. Also, in test [12], the AC50 is 30.7 µM (active).
Consider `C=CCc1cc(S(=O)(=O)c2ccc(O)c(CC=C)c2)ccc1O`, for which the AC50 in the test with TTR (gene 7276) was 1.67 µM (active).
Take `FC(F)(F)COC(OCC(F)(F)F)OCC(F)(F)F`: the compound was classed as inactive in test [9], in test [10], in test [11] and in [12].
As for `CCc1ccc(O)c(C(C)(C)C)c1`, in the test with TTR (gene 7276), the AC50 is 12.4 µM (active).
As to `FC(F)=C(F)C(F)(F)C(F)(F)C(F)(F)C(F)(F)C(F)(F)C(F)(F)F`, the call in [9], in [10], in test [11] and in [12] was inactive.
